Rows were chosen to be rich in hits. Some 6.1% of all compounds tested hit in one or more screens of this group.
VP16 counter: inhibits Gal4-VP16 luciferase reporter, ROR gamma counter-screen; Drosophila S2 Gal4-VP16 UAS-luciferase, luminescence, 20 h; Potency, µM (highest dose often 53.6 µM), actives largely listed as inhibitors; hit rate 3.5% among 310,000;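 further: Gal4-VP16 expression switched on by copper sulfate through the metallothionein promoter; nearly all actives have a fitted effect of over 50% in size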
ATXN2 expr inh: reduces ATXN2 reporter expression in HEK-293 cells; HEK-293 ATXN2-luciferase reporter, luminescence, 24 h; Potency, µM (highest dose often 57 µM), most hits filed as inhibitors; AID 1745845; hit rate 0.72% among 360,000; further: nearly all actives have a fitted effect of over 55% in size
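qHTS (up to 57 uM final) was run with 24 h compound exposure of reporter cells at 37 °C. Each well was multiplexed: SteadyGlo luminescence measured ATXN2-luciferase expression after a fluorogenic Gly-Phe-AFC viability readout (25 uM final).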
TGFb inhibitor: blocks TGF-b signaling. HepG2 CAGA-GFP TGF-b/SMAD3 reporter, GFP fluorescence, 18 h; TGF-beta stimulated, 500 pg/mL final. Potency, µM (highest dose often 46.1 µM), usual class: inhibitors. hit rate 1.2% among 410,000. AID 588855; further: nearly all actives have a fitted effect of over 65% in size
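Using HEPG2 CAGA-GFP reporter cells at 1000 cells/well, we pinned test compounds, stimulated with recombinant TGF-beta (500 pg/mL final) and measured total well GFP after 18 h.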
S2 tox: cell viability loss in ATXN counter-screen; hit rate 0.49% among 400,000; S2 cells (HEK-293 line with an ATXN2-luciferase reporter) viability, CellTiter-Fluor protease fluorescence, 24 h; Potency, µM (doses to about 56.7 µM), actives largely listed as cytotoxic; further: nearly all actives have a fitted effect of over 40% in size
RORg inh: inhibitors of mouse ROR gamma transcriptional activity. Drosophila S2 Gal4-RORgamma UAS-luciferase reporter, 20 h. Potency, µM (top dose mostly 53.6 µM), hits mostly inhibitors. hit rate 5.4% among 310,000. AID 2551; further: nearly all actives have a fitted effect of over 60% in size
Target sequence (P51450 whole entry, looked up, the tested form may be a part): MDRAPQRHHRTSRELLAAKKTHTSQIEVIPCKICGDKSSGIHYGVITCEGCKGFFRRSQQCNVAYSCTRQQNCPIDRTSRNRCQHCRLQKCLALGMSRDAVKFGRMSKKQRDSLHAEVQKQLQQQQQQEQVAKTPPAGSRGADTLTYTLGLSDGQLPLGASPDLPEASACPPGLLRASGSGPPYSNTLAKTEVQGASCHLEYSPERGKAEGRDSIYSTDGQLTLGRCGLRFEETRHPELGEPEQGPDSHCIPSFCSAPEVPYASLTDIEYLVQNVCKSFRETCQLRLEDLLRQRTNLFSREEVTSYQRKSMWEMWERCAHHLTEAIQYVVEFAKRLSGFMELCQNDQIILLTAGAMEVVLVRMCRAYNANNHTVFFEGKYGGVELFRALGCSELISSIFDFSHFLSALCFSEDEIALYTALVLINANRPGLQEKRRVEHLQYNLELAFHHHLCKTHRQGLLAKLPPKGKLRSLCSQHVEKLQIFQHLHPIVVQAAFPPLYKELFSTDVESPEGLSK
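ROR gamma transcriptional activity was tracked as Gal4-UAS luciferase output in stably transfected Drosophila Schneider cells, with compound added 1 hr before 700 uM copper sulfate induction and a 20 hr ambient-temperature incubation.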
HepG2 viability: kills HepG2 cells in TGF-b inhibitor counter-screen; AID 588856; HepG2 CAGA-GFP viability, ATP luminescence, 18 h; hit rate 0.76% among 410,000; Potency, µM (doses to about 46.1 µM), actives largely listed as cytotoxic
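HepG2 CAGA-GFP cells (1000/well, DMEM with 1% FBS) received compound, then TGF-beta at 500 pg/mL final, and were incubated 18 hours at 37 degrees C. Viability was read by CellTiter-Glo luminescence. Media-only wells were set as complete cell-killing and DMSO as no toxicity.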
Hits are given with their value; i = inactive; ? = inconclusive; nt = no result shown; ! = a repeat was not active. The call rests on the fitted dose curve; in most records, active means well fitted curve in the direction sought with a large enough effect; inconclusive means small, poorly fitted or top-dose-only effect, or another doubt; inactive means no such curve, though single readings can be large; an effect the other way counts as inactive or inconclusive.

SMILES	VP16 counter	ATXN2 expr inh	TGFb inhibitor	S2 tox	RORg inh	HepG2 viability
O=S(=O)(/N=S1/CC=CCN1S(=O)(=O)c1ccccc1)c1ccccc1 (stereo not given)	?	i	?	i	11µM	i
CCn1c(SCC(=O)c2ccc(Cl)cc2)nnc1-c1ccoc1C	?	i	i	i	?	i
O=[N+]([O-])c1cc2cccnc2c2ncccc12	i	nt	?	?	i	i
OCC1CCCN(C(=S)Nc2ccc(OC(F)F)cc2)C1 (stereo not given)	i	i	i	i	i	i
Fc1ccc(CNC(=S)NC2CCCCC2)cc1	11.2µM	nt	?	i	5.01µM	i
COc1cc(/C=C(\C#N)C(=O)NCC2CCCO2)ccc1OCC(N)=O (stereo not given)	i	i	i	i	i	10µM
Cc1cc(C)n(-c2nnc(Nc3ccc(C)c(C)c3)c3ccccc23)n1	nt	i	i	i	nt	i
CC1=C(C)C(c2ccccc2)NC(=S)N1 (stereo not given)	i	i	i	i	5µM	i
COc1ccccc1-c1cc(C(F)(F)F)nc(S(=O)(=O)CCCC(=O)NC(C)C)n1	7.1µM	?	?	32µM	4.5µM	i
CCOC(=O)N1CCN(C(=S)NC(=O)c2ccnn2C)CC1	32µM	i	i	i	?	i
Cc1cc(=O)oc2cc(OCC(=O)N/N=C/c3ccccc3O)ccc12	i	i	i	i	2.2µM	i
Cn1c(SCC(=O)N/N=C/c2cc([N+](=O)[O-])ccc2O)nnc1-c1ccccc1	i	?	i	i	i	i
O=C1S/C(=C/c2ccc(N3CCOCC3)o2)C(=O)N1Cc1ccc(F)cc1	i	i	i	i	i	i
CCCCCC(=O)NC(=S)NNC(=O)CC	i	i	i	i	11µM	i
NS(=O)(=O)c1ccc(N=Nc2c(=O)[nH]n3c(=O)c4c([nH]c23)CCCC4)cc1	i	i	i	9.5µM	i	i
Cc1cc(SCC(=O)Nc2cccc(S(=O)(=O)NC3=NCCCCC3)c2)nc2ccccc12	i	nt	11.2µM	i	i	i
COc1ccc(OC)c(-c2ccnc(-n3ncc(C(=O)N(C)CCO)c3C3CC3)n2)c1	nt	nt	nt	i	nt	nt
Cc1ccc(NS(=O)(=O)c2ccc(-c3cnc(C4CC4)o3)cc2)cc1	i	nt	?	?	?	i
Cc1cccc(NC(=S)NCCC(c2ccccc2)c2ccccc2)c1	7.08µM	i	11.2µM	i	3.98µM	i
Cc1oc2ncnc(N3CCCCC3)c2c1C(=O)Nc1cccc(Cl)c1C	nt	nt	i	nt	nt	i
Cc1cc2nc(CCN(C(=S)NCC(C)C)C3CCCC3)[nH]c2cc1C	?	?	i	?	7.1µM	i
CCN(CC)CCCNC(=O)c1cc(-c2ccc(OC)c(OC)c2)on1	nt	i	i	i	nt	i
O=C(N/N=C/C=C/c1cccc([N+](=O)[O-])c1)c1ccncc1	?	i	i	?	7.1µM	i
C=CCn1cc(/C=N/Nc2nc3ccccc3[nH]2)c2ccccc21	7.1µM	i	?	?	4.5µM	i
Nc1nc(N)nc(-c2ccc(Cl)c(Cl)c2)n1	nt	i	?	i	nt	i
SMILES	VP16 counter	ATXN2 expr inh	TGFb inhibitor	S2 tox	RORg inh	HepG2 viability
COCCN(CC(=O)NC1CCCCC1)C(=O)/C=C/C(=O)c1ccc(OC)cc1O	i	?	?	nt	i	12.6µM
Cc1cccc(NC(=O)CSc2nc3ccccc3c3nc(CCc4c(C)n[nH]c4C)nn23)c1	i	31.6µM!	?	15.8µM	i	i
CC(NC(=O)C1CCOCC1)c1nnc2n1CCN(Cc1ccc3cccnc3c1)CC2 (stereo not given)	nt	nt	nt	i	nt	nt
CCOC(=O)c1cnc2nc(N3CCOCC3)nn2c1N	i	i	i	nt	i	i
C=CCNC(=S)NNC(=O)COc1cccc(Cl)c1	8.91µM	i	?	i	1.26µM	i
Cc1cc(C)cc(NC(=O)c2c(C)oc3nc(C)nc(N4CCCC4)c23)c1	nt	nt	i	nt	nt	i
CCCC(=O)NC(=S)Nc1cccc(NC(=O)c2ccccc2Cl)c1	?	i	?	i	?	i
CCCCc1c(Cc2cccc(F)c2)ncn1CCc1ccccc1OC	nt	14µM	nt	18µM	nt	nt
O=c1c2ccccc2n(Cc2ccccc2F)c(=O)n1-c1cccc(F)c1	nt	i	i	i	nt	i
CN(C)c1ccc(N/C=C/C(=O)c2ccccc2)cc1	10µM	?	i	i	5.62µM	i
CCOc1ccc(C(=O)NCCn2cc(SCC(=O)NCCc3ccc(OC)c(OC)c3)c3ccccc32)cc1	nt	i	?	?	nt	i
O=C(O)c1ccc(S(=O)(=O)/N=C2\C=C(Nc3ccccc3F)C(=O)c3ccccc32)cc1	?	7.9µM	3.2µM	7.9µM	?	4.5µM
CC(NC(=O)/C=C/c1ccco1)c1nc2ccccc2n1Cc1cccc(Cl)c1 (stereo not given)	11.2µM	i	?	i	?	i
CCOC(=O)c1cccc(NC(=O)c2ccc3c(Cl)c4c(nc3c2)CCC4)c1	nt	i	?	i	nt	i
O=C(NCc1ccc2c(c1)OCO2)O[C@@H]1C(=O)c2cc(Br)ccc2O[C@H]1c1ccc2c(c1)OCO2	i	nt	nt	nt	?	nt

Assay outcomes: PubChem BioAssay, National Center for Advancing Translational Sciences (NCATS)
